Source: PubChem BioAssay (Tox21)
Values joined by “and” are separate entries in the source; they are usually repeats but may differ in a detail not shown here. Identical values can stand only once. Inconclusive results are not listed. Entries that show only a call come without a potency. Active and inactive are the calls of the source. Unless noted, calls come from the whole dose curve; as a rule, active = well fitted curve in the direction sought with a large enough effect in the repeat runs; inconclusive = weak or mixed curves; inactive = no such curve, though single readings can be large; an effect the other way counts as inactive or inconclusive.

How the values were obtained:
[1] = qHTS assay for small molecule disruptors of the mitochondrial membrane potential - cell viability (AID 720634; calls by dose curve;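 note: human HepG2 liver cancer cells; series mostly up to about 83 µM; nearly all actives have a fitted effect of over 20% in size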)
Method in brief: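 Cytotoxicity was measured by ATP quantitation in HepG2 wells that had first been treated with compound for 1 hr and stained with m-MPI dye; CellTiter-Glo incubation was 30 min at room temperature.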

[2] = qHTS assay to test for compound auto fluorescence at 590 nm (red) in HepG2 cells (AID 720674)
Method in brief: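 Rose Bengal sodium served as the red fluorophore standard. HepG2 monolayers (overnight attachment, MEM with 10% FBS) were exposed to test compounds for 1 hr at 37 C and read at Ex 540/Em 590 nm.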

[3] = qHTS assay to test for compound auto fluorescence at 535 nm (green) in HepG2 cells (AID 720675)
[4] = qHTS assay to test for compound auto fluorescence at 590 nm (red) in HEK293 cells (AID 720679)
Method in brief: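 We plated HEK293 cells in 10% dialyzed FBS medium, let them adhere for 4-5 hr, then added 23 nL compound. Overnight at 37C and 5% CO2 preceded fluorescence measurement at 540/590nm.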

[5] = qHTS assay for small molecules that induce genotoxicity in human embryonic kidney cells expressing luciferase-tagged ATAD5 (AID 651632); note: nearly all actives have a fitted effect of over 15% in size
Method in brief: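 Cells were seeded at 2,000 per well, dosed with compound, and incubated 16 hr at 37C in 5% CO2. Luciferase activity was then quantified after a 30 min room-temperature incubation with Amplite.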

[6] = qHTS assay for small molecules that induce genotoxicity in human embryonic kidney cells expressing luciferase-tagged ATAD5 - cell viability (AID 651634; calls by dose curve; note: nearly all actives have a fitted effect of over 25% in size)
Method in brief: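 Cells (HEK293T, luciferase-tagged ATAD5) are seeded at 2,000 per well, dosed with compound or DMSO vehicle, and incubated 15.5 hr at 37C and 5% CO2. CellTiter-Fluor is added for 30 min before fluorescence is measured.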

[7] = qHTS assay for small molecule disruptors of the mitochondrial membrane potential (AID 720635); note: potency is the fitted concentration of half-maximal effect
Method in brief: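 HepG2 cells (2,000/well) attached overnight at 37C, then took compound for 1 hr at 37C, 5% CO2. Mito-MPS dye was added for 30 min; fluorescence was read at 490/535 nm (monomers) and 540/590 nm (aggregates).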

[8] = qHTS assay to test for compound auto fluorescence at 460 nm (blue) in HEK293 cells (AID 720678)
Method in brief: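 Triamterene serves as the blue fluorophore standard. Compound signal at 405/460 nm is read in HEK293 wells (2,000 cells, 10% dialyzed FBS) after overnight treatment at 37C.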

[9] = qHTS assay for small molecule agonists of the p53 signaling pathway - cell viability (AID 651633; calls by dose curve;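 note: p53RE-bla HCT reporter cells with a stable beta-lactamase p53 reporter; series mostly up to about 83 µM; nearly all actives have a fitted effect of over 30% in size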)
Method in brief: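 p53RE-bla cells, seeded at 4,000 per well and rested 5 h at 37 C/5% CO2, received compounds in DMSO for 16 h at 37 C. CellTiter-Glo was then added, and luminescence was read after 30 min at room temperature to gauge cytotoxicity.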

| SMILES | Potency [1] | Potency [2] | Potency [3] | Potency [4] | Potency [5] | Potency [6] | Potency [7] | outcome [8] | Potency [9] |
| --- | --- | --- | --- | --- | --- | --- | --- | --- | --- |
| NCCN | inactive | inactive | inactive | inactive |  |  |  |  |  |
| C=C[C@H]1CN2CC[C@H]1C[C@H]2[C@H](O)c1ccnc2ccc(OC)cc12 | inactive | inactive | inactive | inactive | inactive | inactive | inactive | inactive |  |
| Oc1ccc(C(c2ccc(O)cc2)C(Cl)(Cl)Cl)cc1 | inactive | inactive | inactive | inactive | inactive | inactive | 6.09 µM (active) and 6.86 µM (active) | inactive |  |
| CC/C(=C(/CC)c1ccc(O)cc1)c1ccc(O)cc1 | inactive | inactive | inactive | inactive |  | inactive | 7.5 µM (active) and 6.06 µM (active) and 10.9 µM (active) |  |  |
| CC1(C)NC(=O)N(c2ccc([N+](=O)[O-])c(C(F)(F)F)c2)C1=O | inactive | inactive | inactive | inactive | inactive | inactive |  | inactive |  |
| IC(I)I |  | inactive | inactive | inactive | inactive | inactive |  |  | inactive |
| O=C(O)COCCN1CCN(C(c2ccccc2)c2ccc(Cl)cc2)CC1 (stereo not given) | inactive | inactive | inactive | inactive | inactive | inactive |  | inactive |  |
| C1COCCN1 | inactive | inactive | inactive | inactive | inactive | inactive | inactive | inactive |  |
| CC(=O)O[C@]1(C(C)=O)CC[C@H]2[C@@H]3C=C(Cl)C4=CC(=O)CC[C@]4(C)[C@H]3CC[C@@]21C | inactive | inactive | inactive | inactive | inactive | inactive |  | inactive |  |
| CN(C)CCCN1c2ccccc2Sc2ccc(Cl)cc21 | inactive | inactive | inactive | inactive | inactive | inactive |  | inactive |  |
| C=C1C[C@H]2[C@@H]3C=C(C)C4=CC(=O)CC[C@]4(C)[C@H]3CC[C@]2(C)[C@@]1(OC(C)=O)C(C)=O | inactive | inactive | inactive | inactive | inactive | inactive | inactive | inactive |  |
| O=C(O)c1cc(=O)[nH]c(=O)[nH]1 | inactive | inactive | inactive | inactive | inactive | inactive | inactive | inactive |  |
| c1ccc2c(c1)ccc1ncccc12 | inactive | inactive | inactive | inactive | inactive | inactive | 27.3 µM (active) | inactive |  |
| CN(Cc1cnc2nc(N)nc(N)c2n1)c1ccc(C(=O)N[C@@H](CCC(=O)O)C(=O)O)cc1 | inactive | inactive | inactive | inactive | inactive | inactive |  |  |  |
| Cc1ccc(N)c([N+](=O)[O-])c1 | inactive | inactive | inactive | inactive | inactive | inactive | 54.5 µM (active) |  |  |
| NCCOCCO | inactive | inactive | inactive | inactive | inactive | inactive | inactive | inactive |  |
| NC[C@H](O)c1ccc(O)c(O)c1 | inactive | inactive | inactive | inactive | inactive | inactive | inactive |  |  |
